Data as given in PubChem BioAssay AID1159580 (chemical genetic matrix, 2015).
About 2,000 (36%) of roughly 5,500 compounds were called active. Roughly 18% stayed inconclusive and do not appear here. Rule as the data show it: active = normalized growth mostly below about 0.91 (no sharp cut-off); inconclusive = no clear call, values can overlap the other calls; inactive = mostly above about 0.92. Some of the results follow.

Assay: chemical genetic growth profiling, strain panel (AID 1159580);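 also: tested at 20 µM; growth read once vehicle control cultures reached saturation at 30 °C; 1 = growth at the plate median or of vehicle wells; lower values mean less growth of the strain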
Conditions: growth OD
[1] = S. cerevisiae deletion strains, locus YAL013W, strain DEP1, stronger effect = lower value
[2] = S. cerevisiae deletion strains, locus YBR229C, strain ROT2, stronger effect = lower value
[3] = S. cerevisiae deletion strains, locus YDL101C, strain DUN1, stronger effect = lower value
[4] = S. cerevisiae deletion strains, locus YDR150W, strain NUM1, stronger effect = lower value
[5] = S. cerevisiae deletion strains, locus YEL061C, strain CIN8, stronger effect = lower value
[6] = S. cerevisiae deletion strains, locus YGR078C, strain PAC10, stronger effect = lower value
[7] = S. cerevisiae deletion strains, locus YHR030C, strain SLT2, stronger effect = lower value
[8] = S. cerevisiae deletion strains, locus YHR087W, strain rtc3, stronger effect = lower value
[9] = S. cerevisiae deletion strains, locus YJR043C, strain POL32, stronger effect = lower value
[10] = S. cerevisiae deletion strains, locus YJR075W, strain HOC1, stronger effect = lower value
[11] = S. cerevisiae deletion strains, locus YLR039C, strain RIC1, stronger effect = lower value
[12] = S. cerevisiae deletion strains, locus YLR058C, strain SHM2 (second series), stronger effect = lower value
[13] = S. cerevisiae deletion strains, locus YLR085C, strain ARP6, stronger effect = lower value
[14] = S. cerevisiae deletion strains, locus YLR262C, strain YPT6, stronger effect = lower value
[15] = S. cerevisiae deletion strains, locus YML094W, strain GIM5, stronger effect = lower value
[16] = S. cerevisiae deletion strains, locus YMR219W, strain ESC1, stronger effect = lower value
[17] = S. cerevisiae deletion strains, locus YMR263W, strain SAP30, stronger effect = lower value
[18] = S. cerevisiae deletion strains, locus YNL153C, strain GIM3, stronger effect = lower value
[19] = S. cerevisiae deletion strains, locus YNL298W, strain CLA4 (second series), stronger effect = lower value
[20] = S. cerevisiae deletion strains, locus YNL322C, strain KRE1, stronger effect = lower value
[21] = S. cerevisiae deletion strains, locus YNR030W, strain Alg12, stronger effect = lower value
[22] = S. cerevisiae deletion strains, locus YPL055C, strain LGE1, stronger effect = lower value
[23] = S. cerevisiae deletion strains, locus YPL241C, strain CIN2, stronger effect = lower value
[24] = S. cerevisiae deletion strains, locus YPR135W, strain CTF4, stronger effect = lower value

Measured: normalized growth

CCOC(=O)c1cnc(SCC(=O)c2ccc(Cl)cc2Cl)[nH]1
inactive: [1] 1 | [2] 1 | [3] 1 | [4] 1.02 | [5] 1.03 | [6] 1.02 | [7] 0.936 | [8] 1.01 | S. cerevisiae deletion strains, locus YJL187C, strain SWE1, stronger effect = lower value 1.03 | [9] 0.999 | [10] 1 | S. cerevisiae deletion strains, locus YKL190W, strain CNB1, stronger effect = lower value 0.993 | [11] 0.934 | [12] 1.01 | [13] 1.06 | [14] 0.914 | [15] 1.01 | [16] 1.01 | [17] 0.938 | [18] 1 | [19] 1.04 | [20] 1.01 | [21] 0.988 | [22] 1.08 | [23] 1.01 | [24] 0.851

Cc1cc(NC(=O)Nc2cccc(C(F)(F)F)c2)n(C)n1
inactive: [1] 1 | [2] 0.997 | S. cerevisiae deletion strains, locus YCL061C, strain MRC1, stronger effect = lower value 1.01 | [3] 0.983 | [4] 0.998 | [5] 1.01 | [6] 1.01 | [7] 1.08 | [8] 0.989 | [9] 0.998 | [10] 0.992 | [11] 1.02 | [12] 1.01 | [13] 0.986 | [14] 1.09 | [15] 0.987 | [16] 1 | [17] 1.01 | [18] 0.998 | [19] 0.991 | [20] 1.01 | [21] 1 | S. cerevisiae deletion strains, locus YOL006C, strain TOP1, stronger effect = lower value 1 | [22] 0.989 | [23] 0.981 | [24] 1.08 | S. cerevisiae strains, strain wild type, stronger effect = lower value 0.986

CC(C)Sc1c(Cl)cccc1NC(=O)Nc1ccccc1
active: [7] 0.666 | S. cerevisiae deletion strains, locus YLR113W, strain HOG1, stronger effect = lower value 0.765 | S. cerevisiae deletion strains, locus YPL256C, strain CLN2, stronger effect = lower value 0.803
inactive: S. cerevisiae deletion strains, locus YAR019C, strain CDC15, stronger effect = lower value 0.971 | S. cerevisiae deletion strains, locus YBL105C, strain PKC1, stronger effect = lower value 0.97 | S. cerevisiae deletion strains, locus YBR135W, strain CKS1, stronger effect = lower value 0.96 | S. cerevisiae deletion strains, locus YBR136W, strain MEC1, stronger effect = lower value 0.959 | S. cerevisiae deletion strains, locus YBR160W, strain CDC28, stronger effect = lower value 0.962 | S. cerevisiae deletion strains, locus YDL017W, strain CDC7, stronger effect = lower value 0.968 | S. cerevisiae deletion strains, locus YDL028C, strain MPS1, stronger effect = lower value 0.962 | [3] 0.976 | S. cerevisiae deletion strains, locus YDL108W, strain KIN28, stronger effect = lower value 0.966 | S. cerevisiae deletion strains, locus YDL132W, strain cdc53, stronger effect = lower value 0.974 | S. cerevisiae deletion strains, locus YDL214C, strain PRR2, stronger effect = lower value 0.871 | S. cerevisiae deletion strains, locus YDR052C, strain DBF4, stronger effect = lower value 0.973 | S. cerevisiae deletion strains, locus YDR054C, strain cdc34, stronger effect = lower value 0.959 | S. cerevisiae deletion strains, locus YDR226W, strain ADK1, stronger effect = lower value 0.976 | S. cerevisiae deletion strains, locus YDR477W, strain SNF1, stronger effect = lower value 0.867 | S. cerevisiae deletion strains, locus YER123W, strain YCK3, stronger effect = lower value 0.813 | S. cerevisiae deletion strains, locus YER133W, strain GLC7, stronger effect = lower value 0.899 | S. cerevisiae deletion strains, locus YFL009W, strain cdc4, stronger effect = lower value 0.97 | S. cerevisiae deletion strains, locus YFL029C, strain CAK1, stronger effect = lower value 0.964 | S. cerevisiae deletion strains, locus YFR003C, strain YPI1, stronger effect = lower value 0.957 | S. cerevisiae deletion strains, locus YFR019W, strain FAB1, stronger effect = lower value 0.872 | S. cerevisiae deletion strains, locus YFR028C, strain CDC14, stronger effect = lower value 0.963 | S. cerevisiae deletion strains, locus YGR040W, strain KSS1, stronger effect = lower value 0.843 | S. cerevisiae deletion strains, locus YGR052W, strain FMP48, stronger effect = lower value 0.937 | S. cerevisiae deletion strains, locus YGR092W, strain DBF2, stronger effect = lower value 0.836 | S. cerevisiae deletion strains, locus YHR079C, strain IRE1, stronger effect = lower value 0.898 | S. cerevisiae deletion strains, locus YHR082C, strain KSP1, stronger effect = lower value 0.858 | S. cerevisiae deletion strains, locus YHR205W, strain SCH9, stronger effect = lower value 0.788 | S. cerevisiae deletion strains, locus YIL147C, strain SLN1, stronger effect = lower value 0.964 | S. cerevisiae deletion strains, locus YJL095W, strain BCK1, stronger effect = lower value 0.803 | S. cerevisiae deletion strains, locus YJL128C, strain PBS2, stronger effect = lower value 0.966 | S. cerevisiae deletion strains, locus YJL157C, strain FAR1, stronger effect = lower value 0.895 | S. cerevisiae deletion strains, locus YJR016C, strain ILV3, stronger effect = lower value 0.97 | S. cerevisiae deletion strains, locus YJR066W, strain TOR1 (second series), stronger effect = lower value 0.915 | S. cerevisiae deletion strains, locus YJR066W, strain TOR1, stronger effect = lower value 0.835 | S. cerevisiae deletion strains, locus YKL048C, strain ELM1, stronger effect = lower value 0.874 | S. cerevisiae deletion strains, locus YKL067W, strain YNK1, stronger effect = lower value 0.892 | S. cerevisiae deletion strains, locus YKL101W, strain HSL1, stronger effect = lower value 0.891 | S. cerevisiae deletion strains, locus YKL193C, strain SDS22, stronger effect = lower value 0.963 | S. cerevisiae deletion strains, locus YKL203C, strain TOR2, stronger effect = lower value 0.891 | S. cerevisiae deletion strains, locus YLR133W, strain CKI1, stronger effect = lower value 0.857 | S. cerevisiae deletion strains, locus YLR403W, strain SFP1, stronger effect = lower value 0.863 | S. cerevisiae deletion strains, locus YML070W, strain DAK1, stronger effect = lower value 0.869 | S. cerevisiae deletion strains, locus YMR001C, strain CDC5, stronger effect = lower value 0.967 | S. cerevisiae deletion strains, locus YMR205C, strain PFK2 (second series), stronger effect = lower value 0.863 | S. cerevisiae deletion strains, locus YMR277W, strain FCP1, stronger effect = lower value 0.962 | S. cerevisiae deletion strains, locus YNL006W, strain LST8, stronger effect = lower value 0.975 | S. cerevisiae deletion strains, locus YNL020C, strain ARK1, stronger effect = lower value 0.861 | S. cerevisiae deletion strains, locus YNL161W, strain CBK1, stronger effect = lower value 0.975 | S. cerevisiae deletion strains, locus YNL183C, strain NPR1, stronger effect = lower value 0.827 | S. cerevisiae deletion strains, locus YNL207W, strain RIO2, stronger effect = lower value 0.965 | S. cerevisiae deletion strains, locus YNL222W, strain SSU72, stronger effect = lower value 0.964 | S. cerevisiae deletion strains, locus YNL307C, strain MCK1 (second series), stronger effect = lower value 0.771 | S. cerevisiae deletion strains, locus YOL078W, strain AVO1, stronger effect = lower value 0.964 | S. cerevisiae deletion strains, locus YOL136C, strain PFK27, stronger effect = lower value 0.86 | S. cerevisiae deletion strains, locus YOR061W, strain CKA2, stronger effect = lower value 0.895 | S. cerevisiae deletion strains, locus YOR119C, strain RIO1, stronger effect = lower value 0.935 | S. cerevisiae deletion strains, locus YOR231W, strain MKK1, stronger effect = lower value 0.883 | S. cerevisiae deletion strains, locus YOR329C, strain SCD5, stronger effect = lower value 0.966 | S. cerevisiae deletion strains, locus YPL031C, strain PHO85, stronger effect = lower value 0.853 | S. cerevisiae deletion strains, locus YPL153C, strain RAD53, stronger effect = lower value 0.867 | S. cerevisiae deletion strains, locus YPL204W, strain HRR25, stronger effect = lower value 0.839 | S. cerevisiae deletion strains, locus YPL209C, strain IPL1, stronger effect = lower value 0.973 | S. cerevisiae deletion strains, locus YPR025C, strain CCL1, stronger effect = lower value 0.961 | S. cerevisiae deletion strains, locus YPR106W, strain ISR1, stronger effect = lower value 0.964 | S. cerevisiae deletion strains, locus YPR111W, strain DBF20, stronger effect = lower value 0.951 | S. cerevisiae deletion strains, strain NNK1, stronger effect = lower value 0.942 | S. cerevisiae deletion strains, strain TSCII, stronger effect = lower value 0.963
